# From the supplement of paper PMC12494721
# Structures can show the parent of a compound that is named as a salt.
# Key:
# Details in all cases: incubation time: 27 h, anaerobic, 37 °C;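 for the amine columns active = adjusted P below 0.05 in both replicates with a change the same way and a mean fold change under 0.8 or over 1.25; inactive = the rest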
# [1] = system: Clostridium sporogenes DSM 1664; assay: growth (OD595) fold change vs plate DMSO controls (fold change (ratio)); higher = more growth
# In short: (§1)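 Anaerobic 27 h, 37 °C mGAM 96-well cultures were shaken, then read for absorbance at 595 nm. Values were blank-subtracted and corrected for compound background using 20 µM compound solutions in water. A calibration factor of 5 converted them to OD. Growth is the fold change versus the median of plate DMSO controls. Fold changes above 1.5 were set to NA, and values are the mean of 2 biological replicates.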
# Escherichia coli IAI1 [2] = assay: as above
# In short: as §1
# [3] = system: Klebsiella aerogenes DSM 30053; assay: as above
# In short: as §1
# [4] = system: Ruminococcus gnavus DSM 108212; assay: as above
# In short: as §1
# [5] = system: Klebsiella aerogenes DSM 30053; assay: fold change of Histamine concentration vs plate DMSO controls (fold change (ratio)); higher = more amine produced, active = hit call of the paper (significant change in both replicates, either direction)
# In short: (§2)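 In 80 µL wells, cultures of four gut bacterial strains in mGAM started at OD 0.1 before a 1:1 dilution and grew anaerobically at 37 °C for 27 h. Compounds were added to 20 µM final, except sweeteners at 50 µM final. After extraction of whole cultures with cold acetonitrile/methanol plus 0.1% formic acid and centrifugation, amines were measured by LC–triple-quadrupole MS in dynamic MRM mode against external calibration curves, with within-batch drift correction. Values give fold change over DMSO controls on the same plate, averaged across 2 biological replicates.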
# [6] = system: Clostridium sporogenes DSM 1664; assay: fold change of Tryptamine concentration vs plate DMSO controls (fold change (ratio)); higher = more amine produced, active = hit call of the paper (significant change in both replicates, either direction)
# In short: as §2
# [7] = system: Ruminococcus gnavus DSM 108212; assay: as above
# In short: as §2
# Escherichia coli IAI1 [8] = assay: fold change of Putrescine concentration vs plate DMSO controls (fold change (ratio)); higher = more amine produced, active = hit call of the paper (significant change in both replicates, either direction)
# In short: as §2
# [9] = system: Klebsiella aerogenes DSM 30053; assay: as above
# In short: as §2
# Escherichia coli IAI1 [10] = assay: fold change of Cadaverine concentration vs plate DMSO controls (fold change (ratio)); higher = more amine produced, active = hit call of the paper (significant change in both replicates, either direction)
# In short: as §2
# [11] = system: Klebsiella aerogenes DSM 30053; assay: as above
# In short: as §2
# [12] = system: Ruminococcus gnavus DSM 108212; assay: fold change of 2-Phenylethylamine concentration vs plate DMSO controls (fold change (ratio)); higher = more amine produced, active = hit call of the paper (significant change in both replicates, either direction)
# In short: as §2
Structure (SMILES),growth [1],growth (Escherichia coli IAI1 [2]),growth [3],growth [4],fold change of Histamine concentration [5],fold change of Tryptamine concentration [6],fold change of Tryptamine concentration [7],fold change of Putrescine concentration (Escherichia coli IAI1 [8]),fold change of Putrescine concentration [9],fold change of Cadaverine concentration (Escherichia coli IAI1 [10]),fold change of Cadaverine concentration [11],fold change of 2-Phenylethylamine concentration [12]
CC(C(=O)O)c1ccc2c(c1)[nH]c1ccc(Cl)cc12 (stereo unspecified) [Carprofen] (20 µM),1.05,1.02,0.996,1.1,1.07 (inactive),0.958 (inactive),1.03 (inactive),1.05 (inactive),0.99 (inactive),1.03 (inactive),0.995 (inactive),1.06 (inactive)
CCCN(CCC)S(=O)(=O)c1ccc(C(=O)O)cc1 [Probenecid] (20 µM),1.04,1.02,1.17,1.09,0.92 (inactive),0.999 (inactive),1 (inactive),0.984 (inactive),1 (inactive),1.04 (inactive),1.02 (inactive),1.02 (inactive)
CCN(CC)CCOC(=O)C(Cc1cccc2ccccc12)CC1CCCO1 (stereo unspecified) [Nafronyl oxalate] (20 µM),0.946,1.01,0.993,1,0.982 (inactive),0.969 (inactive),1.01 (inactive),1.01 (inactive),1 (inactive),1.03 (inactive),0.996 (inactive),1.01 (inactive)
CN(C)CCC(c1ccc(Cl)cc1)c1ccccn1 (stereo unspecified) [Chlorpheniramine maleate] (20 µM),0.73,0.712,0.719,0.699,0.983 (inactive),1.05 (inactive),1.03 (inactive),0.846 (inactive),0.989 (inactive),1.43 (active),1 (inactive),1.02 (inactive)
CCOC(=O)c1ccc(C#Cc2ccc3c(c2)C(C)(C)CCS3)nc1 [Tazarotene] (20 µM),1.02,0.951,0.961,0.972,1.02 (inactive),1.17 (inactive),1.22 (inactive),0.958 (inactive),0.977 (inactive),0.942 (inactive),1.04 (inactive),1.22 (inactive)
OCC(O)CN1CCN(c2ccccc2)CC1 (stereo unspecified) [Dropropizine] (20 µM),0.934,1.02,1.02,1.1,1.08 (inactive),1.04 (inactive),1.05 (inactive),0.998 (inactive),1 (inactive),1.04 (inactive),0.992 (inactive),1.05 (inactive)
COc1ccc(CNc2nc(N3CCC[C@H]3CO)ncc2C(=O)NCc2ncccn2)cc1Cl [Avanafil] (20 µM),0.96,0.981,0.99,0.992,1.01 (inactive),0.958 (inactive),1.01 (inactive),1.04 (inactive),1 (inactive),1.02 (inactive),0.991 (inactive),1.01 (inactive)
Cc1cn[nH]c1 [Fomepizole] (20 µM),0.879,0.987,0.971,1.15,1.03 (inactive),1.03 (inactive),1.01 (inactive),0.999 (inactive),0.995 (inactive),1.02 (inactive),0.986 (inactive),0.988 (inactive)
CC(C)(C)NC(=O)[C@H]1CC[C@H]2[C@@H]3CC[C@H]4NC(=O)C=C[C@]4(C)[C@H]3CC[C@]12C [Finasteride] (20 µM),1.18,0.998,1.05,1.24,0.977 (inactive),0.973 (inactive),1.06 (inactive),0.983 (inactive),0.982 (inactive),0.913 (inactive),1.01 (inactive),1.12 (inactive)
CC(CN(C)C)CN1c2ccccc2Sc2ccccc21 (stereo unspecified) [Trimeprazine tartrate] (20 µM),1.23,1.01,1.07,0.937,0.989 (inactive),1.08 (inactive),0.804 (inactive),0.885 (inactive),1 (inactive),1.02 (inactive),1.01 (inactive),0.818 (inactive)
"CCN(CC)CCOc1ccc(C(=C(Cl)c2ccccc2)c2ccccc2)cc1 [(Z,E) Clomiphene citrate] (20 µM)",1.06,1,1.02,1.01,0.973 (inactive),1.05 (inactive),0.655 (active),0.961 (inactive),0.981 (inactive),0.955 (inactive),1.01 (inactive),0.804 (inactive)
CN1CCCN=C1/C=C/c1cccc(O)c1 [Oxantel pamoate] (20 µM),1.1,1.04,1.03,0.853,0.924 (inactive),1.05 (inactive),1.06 (inactive),1.03 (inactive),0.967 (inactive),1.01 (inactive),1.01 (inactive),1.08 (inactive)
C=C1CC[C@H](O)C/C1=C/C=C1\CCC[C@]2(C)[C@@H]([C@H](C)CCCC(C)C)CC[C@@H]12 [Cholecalciferol] (20 µM),0.913,0.971,0.962,1.05,1.08 (inactive),0.975 (inactive),1.03 (inactive),0.96 (inactive),1.01 (inactive),0.984 (inactive),1.07 (inactive),1.13 (inactive)
CN1[C@@H]2CC[C@H]1C[C@@H](OC(=O)c1c[nH]c3ccccc13)C2 [Tropisetron hydrochloride] (20 µM),1.14,1,1.14,1.08,0.94 (inactive),1.01 (inactive),1.02 (inactive),0.982 (inactive),0.952 (inactive),0.994 (inactive),1.01 (inactive),0.957 (inactive)
N[C@@H](Cc1c[nH]c2ccccc12)C(=O)O [L-Tryptophan] (20 µM),1.02,0.993,0.989,1.19,1.02 (inactive),1.04 (inactive),1.05 (inactive),0.985 (inactive),0.995 (inactive),1.03 (inactive),0.993 (inactive),1.08 (inactive)
Cc1c(NC(C)C)c(=O)n(-c2ccccc2)n1C [Isopyrin hydrochloride] (20 µM),1.12,1.02,1.02,1,0.951 (inactive),1.03 (inactive),1.2 (inactive),1.14 (inactive),0.943 (inactive),1.02 (inactive),1 (inactive),1.32 (inactive)
C[C@@H]1[C@H](O)[C@@H](C)/C=C/C=C/C=C/C=C/C=C/C=C/C=C/[C@H](O[C@@H]2O[C@H](C)[C@@H](O)[C@H](N)[C@@H]2O)C[C@@H]2O[C@](O)(C[C@@H](O)C[C@@H](O)[C@H](O)CC[C@@H](O)C[C@@H](O)CC(=O)O[C@H]1C)C[C@H](O)[C@H]2C(=O)O [Amphotericin B] (20 µM),0.881,1.01,0.982,0.469,1.01 (inactive),0.985 (inactive),1.09 (inactive),1.23 (inactive),0.957 (inactive),1.09 (inactive),1.14 (inactive),1.25 (inactive)
COc1ccc2c(c1)N(C[C@H](C)CN(C)C)c1ccccc1S2 [Methotrimeprazine maleate salt] (20 µM),1.03,1.12,1,1.05,1.01 (inactive),1.07 (inactive),1.02 (inactive),1.19 (inactive),1.01 (inactive),0.995 (inactive),1.02 (inactive),1.11 (inactive)
c1coc(CNc2ncnc3[nH]cnc23)c1 [Kinetin] (20 µM),0.818,1.05,0.962,0.855,0.974 (inactive),0.976 (inactive),1.01 (inactive),1.08 (inactive),1.01 (inactive),0.999 (inactive),1.01 (inactive),1.04 (inactive)
OC[C@H]1O[C@@H](O[C@H]2[C@H](O)[C@@H](O)[C@H](O)O[C@@H]2CO)[C@H](O)[C@@H](O)[C@H]1O [Lactose] (50 µM),0.993,1.02,1.05,1.07,1.01 (inactive),0.96 (inactive),0.989 (inactive),1.03 (inactive),1.01 (inactive),0.984 (inactive),1.02 (inactive),0.976 (inactive)
NC(=O)C(c1ccccc1)(c1ccccc1)[C@@H]1CCN(CCc2ccc3c(c2)CCO3)C1 [Darifenacin hydrobromide] (20 µM),1.04,0.975,1.02,0.96,0.873 (inactive),1.19 (inactive),1.1 (inactive),0.943 (inactive),1.05 (inactive),0.961 (inactive),1.15 (inactive),1.25 (inactive)
CN1C(C(=O)Nc2ccccn2)=C(O)c2ccccc2S1(=O)=O [Piroxicam] (20 µM),1.07,1.03,1.02,1.05,0.953 (inactive),1.09 (inactive),0.99 (inactive),1.03 (inactive),0.99 (inactive),1.02 (inactive),1.04 (inactive),0.999 (inactive)
O=C(NCCN1CCOCC1)c1ccc(Cl)cc1 [Moclobemide] (20 µM),1.03,0.993,0.971,1.21,1.06 (inactive),1.04 (inactive),1.03 (inactive),1 (inactive),1.01 (inactive),1.01 (inactive),0.987 (inactive),1.03 (inactive)
